# Assay outcomes (PubChem)
# p53 reactivator: qHTS assay for re-activators of p53 using a Luc reporter | H1299 p53-A138V BP100-luciferase reporter, luminescence, 24 h | Potency, µM (highest dose often 92.2 µM), for the others: at the top dose activity change, positive = activation, actives largely listed as activators | hit rate 0.063% among 320,000 | AID 504706, 2011; note: % of control where 0% means no effect; nearly all actives have a fitted effect of over 45% in size
#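 H1299 (p53-null), stable ts p53-A138V + BP100-Luc; 1000 cells/well, Opti-MEM/10% FBS; cpd 4 pt, 1:5; 24 h, 37 deg C, 5% CO2; detection reagent 10 min RT; luminescence.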
# SMN2 splice enh: qHTS Assay for Enhancers of SMN2 Splice Variant Expression. HEK293 SMN2-luciferase splicing reporter, luminescence, 30-36 h. Potency, µM (titrated, usually from 46.1 µM), for inactives: at the top dose activity change, positive = activation, most hits filed as activators. hit rate 2.8% among 210,000. AID 1458, 2008; note: % of control where 0% means no effect; nearly all actives have a fitted effect of over 55% in size
#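 qHTS luciferase splicing reporter: luminescence rises when SMN2 exon 7 is included in transfected HEK293 cells. Compound exposure lasted 30-36 h at 37C, with 4.5 mM final sodium butyrate as control, followed by a ONE-Glo read.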
# ELG1 genotox: qHTS screen for small molecules that induce genotoxicity in human embryonic kidney (HEK293T) cells expressing luciferase-tagged ELG1; HEK293T ELG1-luciferase reporter, luminescence, 16 h; Potency, µM (top dose mostly 46 µM), for inactives: at the highest dose activity change, positive = activation, actives largely listed as activators; hit rate 1.3% among 330,000; AID 504466, 2011; note: % of control where 0% means no effect; nearly all actives have a fitted effect of over 60% in size
#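 Quantitative HTS format in 1536-well plates. HEK293T ELG1-luciferase reporter cells receive test compound and are incubated 16 hr at 37 °C, 5% CO2; ONE-Glo added, 30 min room temperature, then luminescence read.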
# Rab9 promoter act: qHTS Assay for Rab9 Promoter Activators | Huh7 Rab9 promoter-luciferase reporter, luminescence, 24 h | Potency, µM (series often up to 9.22 µM), for the others: top-dose activation, negative = inhibition, hits mostly activators | hit rate 2.8% among 320,000 | AID 485297, 2010; note: % of control where 0% means no effect; nearly all actives have a fitted effect of over 60% in size
#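 Promoter activation is measured as luciferase luminescence in Huh7 cells stably transfected with a Rab9 promoter–luciferase construct, following 24 h compound exposure at 37 °C and 10 min reagent incubation at ambient temperature.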
# FLuc counter: qHTS profiling assay for firefly luciferase inhibitor/activator using purifed enzyme and Km concentrations of substrates (counterscreen for miR-21 project). Luciferin 4-monooxygenase (Photinus pyralis), P08659. purified FLuc, Km substrates, luminescence inhibition. Potency, µM (series often up to 57.5 µM), inactives show at the top dose activity change, negative = inhibition, hits mostly inhibitors. hit rate 6.9% among 360,000. AID 588342, 2011;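 note: plate controls were vehicle for no effect and reference inhibitor for full effect; nearly all actives have a fitted effect of over 55% in size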
# Target sequence (P08659 whole entry, looked up): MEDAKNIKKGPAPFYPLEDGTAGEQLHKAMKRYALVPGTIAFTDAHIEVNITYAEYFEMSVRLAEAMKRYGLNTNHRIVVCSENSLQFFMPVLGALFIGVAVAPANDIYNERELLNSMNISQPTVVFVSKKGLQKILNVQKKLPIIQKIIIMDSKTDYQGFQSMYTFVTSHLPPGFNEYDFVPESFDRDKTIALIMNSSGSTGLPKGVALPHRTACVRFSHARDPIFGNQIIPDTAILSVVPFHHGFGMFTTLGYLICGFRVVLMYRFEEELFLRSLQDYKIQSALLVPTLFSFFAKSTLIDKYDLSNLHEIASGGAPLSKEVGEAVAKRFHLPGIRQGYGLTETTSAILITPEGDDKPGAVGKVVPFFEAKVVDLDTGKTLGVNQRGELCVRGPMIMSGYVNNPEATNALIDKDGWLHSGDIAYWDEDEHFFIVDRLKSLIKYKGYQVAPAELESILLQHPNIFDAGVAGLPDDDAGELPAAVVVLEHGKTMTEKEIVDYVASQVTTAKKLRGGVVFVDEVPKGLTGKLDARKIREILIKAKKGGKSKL
#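 Biochemical qHTS of compounds, final roughly 60 µM downward over six points, against 10 nM purified firefly luciferase using Km concentrations of substrates (10 uM D-luciferin, 10 uM ATP) in Tris acetate pH 7.5 buffer; luminescence output.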
# NPC1 promoter act: qHTS Assay for NPC1 Promoter Activators. Huh7 NPC1 promoter luciferase reporter, 24 h. Potency, µM (highest dose often 9.22 µM), for the others: at the top dose activation, usual class: activators. hit rate 2.4% among 320,000. AID 485313, 2010; note: % of control where 0% means no effect; nearly all actives have a fitted effect of over 60% in size
#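 Stably transfected Huh7 (NPC1 promoter→luciferase), 1500 cells/well in Opti-MEM + 10% FBS, 2 h settle, then compound 24 h at 37 °C. Luminescence after 10 min with Amplite reagent.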
# * = called active by the depositor; ? = inconclusive; . = not tested or not shown; [ ] = remark or other dose. Rows were chosen to be rich in hits. Some 7.3% of all compounds tested hit in one or more screens of this group. Calls come from the whole dose curve; as a rule, active = well fitted curve in the direction sought with a large enough effect; inconclusive = small, poorly fitted or top-dose-only effect, or another doubt; inactive = no such curve, though single readings can be large; an effect the other way counts as inactive or inconclusive. Potency is the fitted concentration of half-maximal effect.
SMILES,p53 reactivator,SMN2 splice enh,ELG1 genotox,Rab9 promoter act,FLuc counter,NPC1 promoter act
CC(C)(C)c1nnc(NC(=O)c2cccs2)s1,10.0%,.,?,2.82µM*,10.7µM*,2.82µM*
CC(C)n1cnc2c(N(C)c3ccccc3)nc(N(CCN(C)C)Cc3ccccc3)nc21,-13.1%,.,-6.7%,-11.9%,0.5%,-1.6%
Cc1c(Cl)cccc1NC(=O)CN1C(=O)COc2ccc(S(=O)(=O)N3CCOCC3)cc21,.,.,.,.,-1.2%,.
COC(=O)C1=C(C(=O)OC)[C@@H]2Nc3ccccc3[C@@]23C[C@@H](C(=O)OC)N(S(=O)(=O)c2c(C)noc2C)C3=N1,.,1.5%[9.22 µM],.,.,.,.
COc1ccccc1-c1nc(-c2cccc(C)c2)no1,?,4.47µM*,1.16µM*,0.112µM*,1.2µM*,0.316µM*
O=C1Nc2cc(Cl)c(Cl)cc2N(O)N1c1ccccc1,0.1%,-2.0%,1.9%,-4.0%,-16.4%,-1.5%
Cc1cc(C)cc(NC(=O)Cn2c(=O)n(C(C)C)c(=O)c3oc4ccccc4c32)c1,.,.,.,.,1.4%,.
COc1cccc(C(=O)Nc2cccc(NC(=O)c3ccccc3Cl)c2)c1,.,.,-7.9%,10.4%,15.1µM*,-1.3%
CCOc1ccccc1C(=O)Nc1ccc(NC(=O)c2ccccc2)cc1,.,.,16.4%,10.5%,0.7%,-0.7%
COc1ccc(C(=O)OCC(=O)c2ccc[nH]2)cc1,?,.,?,?,26.9µM*,?
COc1ccc(C(=O)CSc2nnc(-c3ccco3)n2C)cc1,5.2%,-12.6%,3.5%,-1.7%,-14.6%,0.7%
c1cncc(-c2nn[nH]n2)c1,-4.1%,-5.6%,2.8%,-1.2%,1.8%,-2.5%
O=C(Nc1ccc2c(c1)OCCO2)c1cnc2n(c1=O)CCS2,?,20µM*,9.2µM*,2µM*,9.53µM*,2.51µM*
Cc1cc(N/N=C/c2ccco2)c2ccccc2n1,4.6%,1.7%,0.3%,-2.7%,-15.8%,3.8%
CCn1c(SCC(=O)c2cc(C)n(C)c2C)nnc1-c1ccccc1,9.2%,-2.6%,-0.1%,-0.7%,?,-0.6%
COC(=O)c1ccc(NN=Nc2ccc(C)cc2)cc1,.,11.2µM*,?,1.12µM*,6.75µM*,0.794µM*
CCOC(=O)c1[nH]c(C)c(C(=O)c2ccc(C)cc2)c1C,17.5%,4.5%,20.6µM*,-10.4%,?,-8.5%
CCOc1ccc(/C=N/Nc2ccccc2)cc1,7.9%,.,?,12.0%,?,11.5%
Cc1ccc(CSc2nnc([C@@H](N)C(C)C)o2)cc1,.,-6.5%,.,.,-0.4%,.
CCOC(=O)c1c(C)[nH]c(C=Nc2ccc(OC)cc2)c1O,?,11.2µM*,?,2.24µM*,21.3µM*,3.98µM*
NC(=O)N/N=C/c1ccc(N2CCOCC2)s1,-7.0%,10.3%,7.8%,2.0%,?,0.4%
O=C(NCCOc1ccccc1Cl)c1cc(F)c(F)cc1Cl,?,.,?,2.24µM*,5.36µM*,2.82µM*
Cc1ccc(-n2c(=O)c3sccc3n(Cc3cc(=O)n4cc(Cl)ccc4n3)c2=O)cc1F,-7.0%,35.5µM*,2.3%,-1.7%,1.5%,-1.1%
COc1ccc(OC(=O)c2cc3ccccc3o2)cc1,-2.9%,29.1%,1.0%,-2.1%,0.536µM*,0.1%
COCCNc1nc(C)nc2c1nc(-c1ccccc1)n2CCCN1CCCCC1C (configuration not stated),.,-5.2%,.,.,.,.
COC(=O)c1cccc(NC(=O)NC(=O)c2ccccc2Cl)c1,1.7%,.,?,0.355µM*,10.7µM*,1.26µM*
CCn1c(=O)c2cc(C(=O)N(CC(C)C)CC(C)C)sc2c2ccccc21,.,-2.7%,.,.,-1.4%,.
